Screens (PubChem)
Shown are actives, neighbours in structure and some others; about 3.5% of the full set was active somewhere.
GPR151 ag = activates the human receptor GPR151. PathHunter beta-arrestin GPR151 cells, luminescence. activation, % at 11.2 µM. 650,000 tested, 1% active; in the data active means activation above about 4.9%;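 further: 0% = median of compound wells and 100% = cells with positive control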
MITF primary = blocks human microphthalmia-associated transcription factor | AlphaScreen MITF homodimerization, bead proximity signal | 650,000 tested, 0.91% active | O75030 | inhibition, % at 2.6 µM; in the data active means inhibition above about 50%;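 further: 0% = vehicle wells with protein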
FBW7 activator = activators of human E3 ligase FBW7. normalized activity (activation), % at 26.1 µM. 650,000 tested, 0.13% active. Q969H0. AlphaScreen FBW7–phospho-cyclin E peptide binding, activator screen. AID 1259310; in the data active means normalized activity above about 1.9%;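 further: purified mutant Fbw7 with reduced substrate affinity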
Target sequence (Q969H0 whole entry, looked up): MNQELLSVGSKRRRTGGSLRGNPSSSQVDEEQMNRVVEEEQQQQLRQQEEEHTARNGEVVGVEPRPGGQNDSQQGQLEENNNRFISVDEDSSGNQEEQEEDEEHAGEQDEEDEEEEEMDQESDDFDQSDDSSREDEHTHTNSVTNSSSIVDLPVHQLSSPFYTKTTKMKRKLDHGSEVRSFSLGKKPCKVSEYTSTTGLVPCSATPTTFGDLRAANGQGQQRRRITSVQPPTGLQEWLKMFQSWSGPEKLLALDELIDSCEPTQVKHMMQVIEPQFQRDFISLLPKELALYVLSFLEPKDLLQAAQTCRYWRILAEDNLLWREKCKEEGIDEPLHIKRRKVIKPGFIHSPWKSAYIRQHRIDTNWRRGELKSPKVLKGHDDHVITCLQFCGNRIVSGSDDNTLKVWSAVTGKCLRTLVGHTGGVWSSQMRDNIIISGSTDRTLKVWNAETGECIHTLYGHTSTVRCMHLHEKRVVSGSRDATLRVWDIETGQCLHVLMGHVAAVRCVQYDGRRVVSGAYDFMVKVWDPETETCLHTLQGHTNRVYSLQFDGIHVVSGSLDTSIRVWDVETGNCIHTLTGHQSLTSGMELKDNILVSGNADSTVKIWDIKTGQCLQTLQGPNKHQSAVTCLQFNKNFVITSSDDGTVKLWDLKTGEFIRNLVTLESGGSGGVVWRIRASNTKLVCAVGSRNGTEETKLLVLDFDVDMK
TEAD-YAP inh = TEAD-YAP interaction inhibition | HEK-TIYL cells, TEAD-Gal4/YAP UAS-luciferase luminescence | inhibition, % at 9.12 µM | 640,000 tested, 1.4% active; in the data active means inhibition above about 32%;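 further: 0% = median of test compound wells and 100% = reference inhibitor wells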
MITF inh conf = human MITF inhibition, confirmation. shares compounds with MITF primary. AlphaScreen MITF homodimerization, biotin/His-MITF beads. inhibition, % at 2.6 µM. 4,700 tested, 16% active. AID 1259372;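 active means inhibition above a cutoff derived from the DMSO control wells, cut at about 28% in these data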;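 further: 0% = MITF dimer wells with DMSO only; inhibitors lower the bead chemiluminescence by keeping MITF from dimerizing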
AlphaScreen DR = AlphaScreen optical interference, dose response counter-screen | shares compounds with MITF primary | AlphaScreen optical interference counterscreen, cell-free | IC50, µM | 480 tested, 6% active; call rule not given here
AS interf ctr = AlphaScreen optical interference, counter-screen; AID 1259376; 4,700 tested, 7.6% active; shares compounds with MITF primary; LysRS AlphaScreen counterscreen, signal interference, triplicate; inhibition, % at 2.6 µM;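 active means inhibition above a cutoff derived from the DMSO control wells, cut at about 30% in these data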
An asterisk follows results filed as active; · = no result given.

SMILES | GPR151 ag | MITF primary | FBW7 activator | TEAD-YAP inh | MITF inh conf | AS interf ctr | others
CCC1CCCCN1C(=O)c1cc2n(n1)C(C(F)(F)F)CC(c1ccco1)N2 (centres undefined) | 0 | 8 | 0 | 16 | · | ·
Cc1ccccc1CN1CCN(C(=O)c2cccnc2)CC1 | 1 | 61* | 0 | -7 | 18 | -1
COC(=O)C(C)CN1CCN(Cc2ccccc2)CC1 (centres undefined) | 0 | 78* | 0 | -4 | 24 | -3
CCn1nc(-c2cccc(Cl)c2)nc2c(=O)n(C)c(=O)nc1-2 | -9 | -12 | 0 | -52 | · | ·
CC(C)(C)C(=O)N1CCC(c2nc3c(nnn3Cc3ccccc3)c(=O)[nH]2)CC1 | -1 | 71* | 0 | 4 | 9 | 11
CN(Cc1ccccc1)C1CCN(Cc2cccnc2)CC1 | 3 | 72* | 0 | -7 | -3 | -1
COc1ccc(C(=O)c2sc3nc4c(cc3c2N)C(=O)CCC4)cc1 | 2 | -12 | 0 | -4 | · | ·
Cc1[nH]c(=O)[nH]c1C(=O)CCCCC(=O)OCC(=O)Nc1ccccc1C#N | 0 | 113* | -1 | 15 | 99* | 76*
O=C(OCC(=O)N1CCCCC1)c1cc(=O)c2ccccc2o1 | 1 | 21 | 1 | -2 | · | ·
CC(=O)c1ccc(NC(=O)CCC(=O)OC(C)C(=O)c2ccc(C)cc2)cc1 (centres undefined) | -1 | -4 | 1 | 9 | · | ·
Cc1ccc2c3c(ccc2n1)NC1=C(C(=O)CCC1)C3c1ccccn1 (centres undefined) | 0 | 63* | 0 | -19 | -3 | 5
CSc1ccccc1NC(=O)c1ccc(COc2ccc(C)cc2)o1 | 1 | 14 | 0 | -13 | · | ·
C=CCc1cc(OC)ccc1OCCN(C)C | 2 | 63* | 0 | 13 | 3 | 10
COc1cccc(CN2CCN(Cc3ccccc3[N+](=O)[O-])CC2)c1 | -1 | 64* | 0 | 1 | 1 | 6
CCOc1ccc(Nc2ncccc2C(=O)OCc2ccc([N+](=O)[O-])cc2)cc1 | 1 | -23 | 0 | -5 | · | ·
COc1cccc(CC(=O)Nc2nnc(-c3ccco3)c(-c3ccco3)n2)c1 | 1 | 63* | -1 | -4 | 80* | 15 | AlphaScreen DR=>6.5
CCN(CC)CCCOc1ccc2ccccc2c1 | 0 | 66* | 0 | -24 | -7 | -4
CNc1nc(-c2ccc3c(c2)CCN3C(=O)C2CC2)c(C)s1 | 1 | -3 | 0 | 5 | · | ·
COCCNCCOCCOc1c(C)cccc1C(C)(C)C | -2 | 61* | 0 | -8 | 16 | 18
CC1CCC(N2CCN(Cc3ccccc3F)CC2)CC1 (centres undefined) | -1 | 63* | 0 | 7 | -4 | 10
O=C(NCCOc1ccccc1)c1cccc(Nc2ccncn2)c1 | 1 | 81* | 0 | -55 | -1 | 3
CC1CN(c2[nH]c(=O)n(C)c(=O)c2Cc2ccccc2-c2ccccc2)CC(C)O1 (centres undefined) | -1 | 12 | 0 | 6 | · | ·
O=C1/C(=C\c2ccc3c(c2)OCO3)NC(=S)N1CN1CCOCC1 | -2 | -4 | 0 | 0 | · | ·
CCc1cc2c(cc3c(=O)n(CC(=O)N(CC)Cc4ccccc4)ncn32)s1 | 1 | 71* | 0 | 2 | 13 | 9
O=C(O)CCCCCn1c(SCc2nc3ccccc3[nH]2)nc2ccsc2c1=O | 0 | 61* | 0 | -6 | -11 | -7
SMILES | GPR151 ag | MITF primary | FBW7 activator | TEAD-YAP inh | MITF inh conf | AS interf ctr | others
Cc1ccccc1-n1nc([N+](=O)[O-])c(=NCc2ccccc2Cl)n1O | 0 | 15 | 0 | 1 | · | ·
CC(NC(=O)c1ccc(F)cc1)c1ccc2c(c1)OCCO2 (centres undefined) | 0 | 5 | 0 | -1 | · | ·
Nc1ccc(N=Cc2nc(-c3ccc([N+](=O)[O-])cc3)oc2O)cc1 | 0 | 7 | 0 | 1 | · | ·
O=C(O)/C=C/c1cccc(-c2cnn3c(NCCc4ccccn4)ccnc23)c1 | 0 | 53* | 0 | 3 | 3 | 15
CCCNC(=O)c1csc(N2CCCC2CO)n1 (centres undefined) | -1 | 11 | 0 | -13 | · | ·
NC1(C(Cl)(Cl)Cl)Oc2ccccc2O1 | 0 | 84* | -1 | -7 | 114* | 25 | AlphaScreen DR=>6.5
CC1CN(Cc2ccc(F)cc2F)CC(C)O1 (centres undefined) | 0 | 65* | 0 | -3 | 0 | 9
COc1ccc(Cl)cc1C(=O)NNC(=O)COc1ccc2c(C)cc(=O)oc2c1 | 2 | 64* | 0 | -2 | -10 | -3
CCCCCNc1ncnc2c1sc1nc(CCC)c3c(c12)CC(C)(C)OC3 | -1 | 9 | 0 | 8 | · | ·
COc1ccc(CCN(CCC(=O)O)CCC(=O)O)cc1OC | -1 | 58* | 0 | 1 | -13 | -3
CCc1ccccc1OCCOCCN1CCN(C)CC1 | -2 | 58* | 0 | 3 | 2 | 0
COCCn1c(C)cc(C(=O)CSc2nnc3cc(C)c4ccccc4n23)c1C | -1 | 0 | 0 | -4 | · | ·
c1ccc(-c2nc(NCCCn3ccnc3)cc(-c3cccnc3)n2)cc1 | 0 | 54* | -1 | 11 | 34* | 44*
Brc1ccc(CN2CCN(c3ncccn3)CC2)cc1 | 0 | 54* | 0 | 5 | 1 | 3
O=C(NC1CC1)c1ccc(-c2nccc(Nc3ccc(N4CCOCC4)cc3)n2)cc1 | -1 | -8 | 0 | -34 | · | ·
CC(=O)Nc1ccc(-c2ccncc2-c2ccc(S(N)(=O)=O)cc2)cc1 | 0 | 55* | 0 | -1 | 47* | 38*
COC(=O)c1c(NC(=O)/C=C/C(=O)O)sc2c1CCN(C(C)=O)C2 | 0 | 83* | 0 | 5 | 13 | 5
Cc1ccccc1C(=O)Nc1cc(-c2nc3cc(C(C)C)ccc3o2)ccc1Cl | 1 | 7 | 0 | 4 | · | ·
CSc1ccccc1C(=O)Nc1nc(-c2ccccn2)cs1 | -1 | 28 | -2 | 14 | · | ·
O=C1OC(c2ccc(Cl)c([N+](=O)[O-])c2)=N/C1=C\c1cccnc1 | 0 | -4 | 0 | 5 | · | ·
COc1ccc(CCNC(N)=S)cc1OC | 0 | 63* | 0 | -6 | 6 | -1
O=C(CCc1nnc(CCc2ccccc2)o1)NC(C1CC1)C1CC1 | -1 | 15 | 0 | -69 | · | ·
CCc1cc2c(nc1CC)CCN(CC/C(C)=N/O[C@H](C)c1cn([C@@H]3COC[C@H]3O)nn1)C2 | -2 | 0 | 0 | · | · | ·
Oc1c(C(c2cccnc2)N2CCOCC2)cc(Cl)c2cccnc12 (centres undefined) | 0 | 42 | 0 | 17 | · | ·
COC(=O)C1=C(C)Nc2ncnn2C1c1ccc(OCc2ccccc2)c(OC)c1 (centres undefined) | 2 | -7 | 0 | -17 | · | ·
Cc1nccn1CCOc1ccc(Cl)cc1 | -1 | 63* | 0 | -18 | 18 | -7
COc1ccc(C(=O)CSc2nnc(-c3ccc4c(c3)OCO4)o2)cc1OC | 0 | 86* | 0 | 1 | -21 | -6
